The text below walks through data of ChEMBL document CHEMBL1157539, “Thousands of chemical starting points for antimalarial lead identification” (Nature, 2010).

Common to all, as to assay type: functional
The subject of assay [1] is Plasmodium falciparum. The assay is described as follows: GSK_TCMDC: Inhibition of Plasmodium falciparum 3D7 in whole red blood cells, using parasite LDH activity as an index of growth. Test compounds present at 2uM.
In assay [2] the test system is Plasmodium falciparum. The assay is described as follows: GSK_TCMDC: Inhibition of Plasmodium falciparum Dd2 in whole red blood cells, using parasite LDH activity as an index of growth. Test compounds present at 2uM.
A further assay relates to HepG2. The assay is described as follows: GSK_TCMDC: Percent inhibition of human HepG2 cell line. Test compounds present at 10uM.

Turning to `Cc1ccccc1C1CCN(C2CCC(NC(=O)/C=C/c3ccc(C(F)(F)F)cc3)CC2)CC1` (configuration not stated), the Inhibition was 95% with Plasmodium falciparum [1], 19% in the assay with Plasmodium falciparum [2] and 64% in the assay on HepG2.

For `Cl.N=C(N)Nc1cccc(NC(=O)Nc2cccc(NC(=N)N)c2)c1`, the Inhibition is listed as 87% in the assay on Plasmodium falciparum [1], 71% in the assay on Plasmodium falciparum [2] and 0% in the assay with HepG2.

Take `N=C(N)NN=CC(=O)Nc1ccc(Cl)c(Cl)c1`: the Inhibition in the assay on Plasmodium falciparum [1] stood at 97%; with Plasmodium falciparum [2], 0%; in the assay on HepG2, 0%.

Regarding `CC1(C)N=C(N)N=C(N)N1O.Cl`, the Inhibition came out at 93% with Plasmodium falciparum [1], 1% in the assay with Plasmodium falciparum [2] and 7% in the assay on HepG2.

Regarding `COc1ccc(C2CC(=O)C3=C(C2)NC(C)=C(C(=O)OC(C)C)C3c2ccc(O)cc2)cc1OC` (configuration not stated), the Inhibition in the assay with Plasmodium falciparum [1] came out at 99%; in the assay on Plasmodium falciparum [2], 98%; with HepG2 it was 0%.

For `Cc1cc(CN2C(=O)C(c3ccccc3)(c3ccccc3)N=C2N)c(C(F)(F)F)o1`, the Inhibition in the assay on Plasmodium falciparum [1] is 97%; with Plasmodium falciparum [2], 84%; with HepG2 it was 11%.

Turning to `Cc1cc(N[C@@H](CC(C)C)C(=O)Nc2ccccc2)nc(NCCc2ccccc2)n1.O=C(O)C(F)(F)F`, the Inhibition with Plasmodium falciparum [1] was 100%; with Plasmodium falciparum [2] it was 87%; with HepG2, 0%.

In the case of `CCCNC(=O)c1cncc(-c2ccc(CNC(CC)c3ccccc3)cc2)c1.O=C(O)C(F)(F)F` (configuration not stated), the Inhibition with Plasmodium falciparum [1] is reported as 92%; in the assay on Plasmodium falciparum [2] it was 1%; with HepG2, 20%.

For the molecule `Cc1cc(C(=O)Nc2ccc3c(c2)CCN3C2CCN(Cc3csc4ccccc34)C2)no1` (configuration not stated), the Inhibition in the assay with Plasmodium falciparum [1] was determined as 96%; in the assay with Plasmodium falciparum [2], 96%; with HepG2 it was 1%.

For `O=C(NCCN1CCCCC1)c1ccc(CNC(=O)c2ccc(O)c(-c3ccc(Cl)c(Cl)c3)c2)cc1`, the Inhibition in the assay on Plasmodium falciparum [1] was determined as 93%; with Plasmodium falciparum [2] it was 68%; in the assay with HepG2, 3%.

As to `Cc1ccc(NC(=O)c2ccc(CN3CCCN(Cc4cccc(C#N)c4)CC3)cc2)cc1F.O=C(O)C(F)(F)F`, the Inhibition in the assay on Plasmodium falciparum [1] came to 98%; with Plasmodium falciparum [2], 19%; in the assay with HepG2, 49%.

With `CCCC(CNCc1ccccc1)CNc1cc(=O)c2ccccc2[nH]1` (configuration not stated), the Inhibition with Plasmodium falciparum [1] came to 86%; with Plasmodium falciparum [2] it was 21%; in the assay with HepG2, 2%.

Take `COCCNCc1nc(-c2ccc3c(Nc4ccc(Cl)cc4F)ccnc3c2)cs1`: the Inhibition was determined as 100% in the assay with Plasmodium falciparum [1], 100% in the assay with Plasmodium falciparum [2] and 0% in the assay with HepG2.

With `O=C(Nc1cccc(CN2CCCN(Cc3ncc[nH]3)CC2)c1)c1cc2ccccc2s1.O=C(O)C(F)(F)F`, the Inhibition with Plasmodium falciparum [1] is 99%; in the assay with Plasmodium falciparum [2], 35%; in the assay on HepG2, 22%.

Regarding `O=C(Nc1ccc(-c2nc3ccccc3[nH]2)cc1)c1ccc(Cl)s1`, the results for the Inhibition with Plasmodium falciparum [1], with Plasmodium falciparum [2] and in the assay on HepG2 were 99%, 34% and 16%, respectively.

`Cc1nc(C)c(CC(=O)Nc2ccc(-c3cccc(-c4nc5cccc(C)c5[nH]4)c3)cc2)s1`: the Inhibition came out at 100% in the assay with Plasmodium falciparum [1], 38% in the assay on Plasmodium falciparum [2] and 41% in the assay with HepG2.

As for `Cc1ccc(C)c(Sc2ccc(NC(=O)CN3CCN(C(=O)c4ccco4)CC3)cc2)c1`, the Inhibition in the assay on Plasmodium falciparum [1] was 96%; with Plasmodium falciparum [2], 93%; with HepG2, 28%.

For the molecule `CC(Cc1ccc(OCCN2CCN(c3ccc(Cl)cc3)CC2)cc1)NCC(O)c1cccc(C(F)(F)F)c1.Cl` (configuration not stated), the Inhibition in the assay on Plasmodium falciparum [1] turned out to be 99%; in the assay with Plasmodium falciparum [2], 96%; in the assay on HepG2 it was 97%.

For the molecule `COC(=O)c1ccc2nc(-c3cc(-c4cccc(-c5ccccc5)c4)cnc3N)[nH]c2c1`, the Inhibition with Plasmodium falciparum [1] came to 100%; with Plasmodium falciparum [2], 61%; in the assay with HepG2 it was 25%.

As to `CCC(C)Oc1ccc2nc(N)nc(N)c2c1Cl` (configuration not stated), the Inhibition in the assay on Plasmodium falciparum [1] came out at 96%; in the assay on Plasmodium falciparum [2] it was 0%; in the assay with HepG2, 57%.

As for `CS(=O)(=O)c1ccc(CNCc2ccc(-c3ccc(-c4nc5cc(F)ccc5[nH]4)s3)cc2)cc1.O=C(O)C(F)(F)F`, the Inhibition in the assay with Plasmodium falciparum [1] was determined as 100%; with Plasmodium falciparum [2], 97%; with HepG2, 22%.

For `CC1=C(C(=O)OC(C)C)C(c2ccccc2Cl)C2=C(CC(c3ccccc3)CC2=O)N1` (configuration not stated), the values for the Inhibition in the assay on Plasmodium falciparum [1], with Plasmodium falciparum [2] and with HepG2 were 93%, 84% and 15%, respectively.

For the molecule `O=C(NCC1CCC(C(=O)O)CC1)c1ccc(/C=C/C(=O)N2CCc3ccccc3C2c2ccc3c(c2)OCO3)cc1` (configuration not stated), the figures for the Inhibition in the assay on Plasmodium falciparum [1], with Plasmodium falciparum [2] and in the assay on HepG2 were 91%, 17% and 66%, respectively.

Turning to `Nc1ncc(-c2ccsc2)c2ccc(-c3cnc[nH]3)cc12`, the Inhibition in the assay on Plasmodium falciparum [1] turned out to be 100%; with Plasmodium falciparum [2], 70%; in the assay with HepG2 it was 31%.

As for `CCOC(=O)NC1=NC(=N)N(OCc2ccc(Cl)c(Cl)c2)C(C)(C)N1`, the Inhibition was determined as 96% in the assay on Plasmodium falciparum [1], 90% in the assay with Plasmodium falciparum [2] and 66% in the assay on HepG2.

On to `O=C(/C=C/c1ccc(Cl)c(Cl)c1)NCCCCCN1CCCC(CNS(=O)(=O)c2cccc(C(F)(F)F)c2)C1` (configuration not stated), for which the Inhibition in the assay on Plasmodium falciparum [1] was found to be 92%; in the assay on Plasmodium falciparum [2], 0%; with HepG2 it was 73%.

On to `CCCCCCN1CCC(NCc2cccc(C#N)c2)CC1.O=C(O)C(F)(F)F`, for which the Inhibition with Plasmodium falciparum [1] was determined as 97%; in the assay on Plasmodium falciparum [2] it was 9%; in the assay with HepG2, 5%.

Take `Cc1nnsc1C(=O)Nc1ccc(-c2cccc(-c3nc4cc(F)ccc4[nH]3)c2)cc1`: the Inhibition with Plasmodium falciparum [1] amounted to 96%; in the assay with Plasmodium falciparum [2], 27%; in the assay on HepG2, 44%.

For the molecule `O=[N+]([O-])c1ccc(Nc2nc(N/N=C/c3cccc(O)c3)nc(N3CCCC3)n2)cc1`, the Inhibition with Plasmodium falciparum [1] amounted to 88%; in the assay on Plasmodium falciparum [2], 9%; in the assay on HepG2, 0%.
